JMJD2A Tudor – inhibitors of human JMJD2A Tudor domain. 4.4% of 390,000 active. Potency, µM (series often up to 114 µM), for inactives: at the highest dose activity change, negative = inhibition, hits mostly inhibitors. AlphaScreen JMJD2A-Tudor / H3K4me3 peptide binding; further: on the % scale 0 is the no-effect control and ±100 the full control effect; nearly all actives have a fitted effect of over 50% in size
Sfp PPTase inh – Sfp phosphopantetheinyl transferase inhibition | Q9F4F7 | Biochemical Sfp PPTase activity, qHTS | Potency, µM, without a hit: largest response in the series, negative = inhibition, most hits filed as inhibitors | 3.5% of 310,000 active;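 further: the enzyme is Sfp with the accession as filed and its product quenches rhodamine fluorescence; 0% = enzyme reaction without inhibitor and -100% = no enzyme wells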
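Fluorescence-quenching assay with 15 nM Sfp, 5 uM rhodamine-CoA and 12.5 uM BHQ-2-labelled ybbR peptide in pH 7.6 Hepes/MgCl2 buffer. Enzyme was pre-incubated with compound for 15 min at room temperature. Rate was taken from the 30-min fluorescence change (525/598 nm).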
HP1b binding inh – inhibitors of HP1-beta chromodomain binding to methylated histone tails. AID 540317. Potency, µM (top dose mostly 114 µM), without a hit: top-dose activity change, negative = inhibition, usual class: inhibitors. AlphaScreen HP1-beta / biotin-H3K9me3 peptide binding. P83916. 0.56% of 390,000 active; further: nearly all actives have a fitted effect of over 70% in size
Target sequence (P83916 whole entry, looked up): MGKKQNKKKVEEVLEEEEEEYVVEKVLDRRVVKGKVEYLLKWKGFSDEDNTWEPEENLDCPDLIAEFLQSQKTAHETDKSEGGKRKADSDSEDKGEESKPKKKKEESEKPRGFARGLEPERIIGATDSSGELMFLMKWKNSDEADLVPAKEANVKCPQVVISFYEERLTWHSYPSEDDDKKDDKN
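AlphaScreen: HP1-beta (50 nM) preformed 30 min with biotin-H3(1-18)K9me3 peptide (50 nM) in PBS pH 7.4, 0.01% Tween-20. Compound added for 30 min at RT, then streptavidin donor/nickel chelate acceptor beads (10 ug/mL) for 30 min.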
G9a block – inhibitors of human histone lysine methyltransferase G9a; 8.8% of 350,000 active; G9a H3K9 monomethylation, AlphaScreen, 2 h; Potency, µM (doses to about 102 µM), for the others: at the highest dose activity, negative = inhibition, usual class: inhibitors; Q96KQ7; AID 504332; further: on the % scale 0 is the no-effect control and ±100 the full control effect; nearly all actives have a fitted effect of over 75% in size
Target sequence (Q96KQ7 913-1193 limits assumed): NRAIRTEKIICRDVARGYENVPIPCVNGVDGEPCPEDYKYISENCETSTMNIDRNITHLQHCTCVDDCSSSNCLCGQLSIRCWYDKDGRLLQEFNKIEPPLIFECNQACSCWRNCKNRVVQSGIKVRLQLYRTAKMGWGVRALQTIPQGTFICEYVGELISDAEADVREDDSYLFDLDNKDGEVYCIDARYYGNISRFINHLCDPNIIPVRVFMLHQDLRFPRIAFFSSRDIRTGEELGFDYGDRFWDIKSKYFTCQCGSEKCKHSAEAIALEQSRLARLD
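Enzyme 20 nM + cpd, 15 min RT; add b-H3K9 pep 500 nM / SAM 20 uM; 2 h RT; anti-H3K9me1 Ab 0.5 ug/mL + SA donor / anti-rabbit acceptor beads 20 ug/mL each, 10 min; AlphaScreen read.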
L3MBTL1 inh – L3MBTL1 (human) inhibition. 0.66% of 230,000 active. Potency, µM (doses to about 57.1 µM), inactives show at the highest dose activity, negative = inhibition, actives largely listed as inhibitors. AlphaScreen L3MBTL1–H3K9me1 peptide binding. Q9Y468; further: on the % scale 0 is the no-effect control and ±100 the full control effect; nearly all actives have a fitted effect of over 60% in size
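AlphaScreen proximity signal between nickel-chelate acceptor and streptavidin donor beads (final 10 ug/mL) reports binding of 50 nM L3MBTL1 to 75 nM biotin-H3 K9me1 peptide; complex incubated with compounds 30 min at room temperature; cefsulodin titration as control.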
BAZ2B inh – BAZ2B (human) inhibition; Q9UIF8; AlphaScreen BAZ2B-H3K14Ac peptide displacement; Potency, µM (doses to about 114 µM), without a hit: top-dose activity change, negative = inhibition, actives largely listed as inhibitors; 4.4% of 360,000 active; further: on the % scale 0 is the no-effect control and ±100 the full control effect; nearly all actives have a fitted effect of over 60% in size
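Protein-peptide AlphaScreen: BAZ2B 50 nM, b-H3K14Ac 50 nM, 1x PBS pH 7.4 + 0.01% Tween-20. Preincubation 30 min RT; cpd 30 min RT (top 110 uM); beads 20 min RT, light-protected.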
Starred values were filed as active, the others as inactive; ? = inconclusive; nt = not tested or not shown; [ ] = remark or other dose. Hits are enriched below; roughly 12% of the tested compounds scored in any of these assays. The call rests on the fitted dose curve; in most records, active means well fitted curve in the direction sought with a large enough effect; inconclusive means small, poorly fitted or top-dose-only effect, or another doubt; inactive means no such curve, though single readings can be large; an effect the other way counts as inactive or inconclusive. Potency means the concentration at half of the fitted maximal effect.

SMILES	JMJD2A Tudor	Sfp PPTase inh	HP1b binding inh	G9a block	L3MBTL1 inh	BAZ2B inh
CCCC(c1nnnn1C(C)(C)C)N1CCN(c2ccccc2)CC1 (stereo not given)	-21.7%	6.8%	11.7%	-0.4%	-10.9%	-18.1%
CN(C)CCCOc1cccc(Cl)c1	17.8µM*	-19.4%	?	14.1µM*	4.5%	79.4µM*
Cc1cc(C)nc(SCC(=O)N/N=C/c2cccc([N+](=O)[O-])c2)n1	39.8µM*	-1.1%	-23.6%	-23.3%	-10.4%	5.5%
Oc1c(Br)cc(Br)cc1CNc1ccc(F)cc1	?	-26.7%	-15.6%	44.7µM*	nt	39.8µM*
COc1cccc(CNC(=O)c2cc(C)nc3c2c(C)nn3-c2cccc(F)c2)c1	68.6%	nt	115.5%	27.3%[59 µM]	nt	90.4%[57.1 µM]
CCCOc1ccc(Nc2cc(C)nc(C)n2)cc1	-16.2%	nt	42.3%	-43.0%[59 µM]	nt	?
NS(=O)(=O)c1ccc(N/N=C2/CCCCC2C2CCCCC2)c([N+](=O)[O-])c1 (stereo not given)	28.2µM*	7.9%	31.6µM*	?	?	10µM*
CC(C)(C)C1CCc2c(sc(NC(=O)c3cc(-c4ccc(F)cc4)on3)c2C#N)C1 (stereo not given)	-5.1%	nt	8.8%	?	nt	1.3%
O=S(=O)(NCc1ccccn1)c1ccccc1	8.91µM*	-4.0%	21.6%	17.3%[59 µM]	nt	-0.7%
Nc1nc(Cl)nc2c1ncn2[C@@H]1O[C@H](COP(=O)(O)OP(=O)(O)OP(=O)(O)O)[C@H](O)[C@H]1O	nt	nt	nt	16.5%[12.7 µM]	nt	nt
O=[N+]([O-])c1ccc(N2CCCCC2)s1	-25.0%	50.1µM*	?	22.4µM*	nt	-31.1%
COc1ccc(-c2nsc(SCC(=O)Nc3ccc4c(c3)OCO4)n2)cc1	4.2%	-16.4%	50.4%	?	-4.7%	5.9%
C/C(=N/Nc1ccc(C(=O)O)cc1)c1ccc(O)c(O)c1O	10µM*	39.8µM*	6.6%	3.55µM*	14.1µM*	-33.4%
Oc1c(C=NCc2ccncc2)sc2ccccc12	-19.1%[11.4 µM]	28.2µM*	-22.3%	?	nt	?
CN(C)c1ccc(CNC(=O)C2CCN(c3nnc(-n4cccc4)s3)CC2)cc1	-28.2%	nt	6.6%	?	nt	-3.5%[57.1 µM]
Cc1ccc(OCC(=O)N(C)CCc2ccccn2)cc1	10µM*	-7.9%	-16.3%	20.1%[2.33 µM]	0.4%	?
Nc1ncnc2c1ncn2COC(CO)CO	-2.3%[57.1 µM]	nt	4.3%[57 µM]	nt	nt	nt
Oc1c(C=Nc2cccnc2)sc2ccccc12	-22.0%	-20.8%	18.2%	?	nt	?
Cc1nc2cc(NS(=O)(=O)c3cccc4cccnc34)ccc2s1	-10.3%	6.6%	35.3%	nt	-3.3%	7.4%
COc1cc(NC(=O)CC2C(=O)N(c3ccc(Cl)cc3)C(=O)N2Cc2cccs2)cc(OC)c1 (stereo not given)	6.2%	nt	27.7%	4.2%[59 µM]	nt	-11.2%
CCN(CC)CCCNc1oc(/C=C/c2ccc(OC)c(OC)c2)nc1C#N	-14.8%	nt	16.7%	-8.4%[59 µM]	nt	-1.9%
Cc1ccc(OCc2nc(C#N)c(NCCc3ccccc3)o2)cc1	-30.6%	nt	-19.0%	?	nt	?
COC1=C(Nc2ccc(OC)cc2)C(=O)c2ccccc2C1=O	20µM*	?	22.4µM*	10µM*	28.2µM*	8.91µM*
O=C(CCCn1c(SCC(=O)c2ccc(O)c(O)c2)nc2ccccc2c1=O)NCC1CCCO1 (stereo not given)	31.6µM*	1.1%	-10.7%	35.5µM*	?	?
CCCn1c(N/N=C(C)\C=C\c2ccccc2)nc2c1c(=O)[nH]c(=O)n2C	nt	39.8µM*	nt	?	-2.0%	-20.9%
SMILES	JMJD2A Tudor	Sfp PPTase inh	HP1b binding inh	G9a block	L3MBTL1 inh	BAZ2B inh
COc1cc(C(=O)N2CC(=O)Nc3ccc(C)cc3C2c2ccc(F)cc2)cc(OC)c1OC (stereo not given)	-0.3%	nt	56.3%	-0.5%[59 µM]	nt	4.1%
Cc1c(C(=O)N(C)C)sc2nc(-c3ccccn3)[nH]c(=O)c12	50.1µM*	89.1µM*	7.8%	?	nt	10µM*
CN(C)c1ccc(-c2c(C3C4C=CCCC4(C)C(=O)N3Cc3ccccc3)ccc3ccccc23)cc1 (stereo not given)	?	?	5.2%	nt	nt	nt
O=C(CCNS(=O)(=O)c1ccccc1)OCC(=O)c1ccc[nH]1	-5.5%	nt	20.4%	50.1µM*	-20.1%	7.3%
Cc1nn(-c2ccc(N3CCCCC3)nn2)c(C)c1CCC(=O)NCc1ccc(Cl)cc1	?	nt	101.4%	10.8%[59 µM]	nt	?
CC(=O)c1ccc(C#CC(C)(C)O)s1	-21.2%	3.3%	36.5%	12.6µM*	?	-3.7%
CCOc1ccccc1NC(=O)N1CCC(c2nc3ccccc3[nH]2)CC1	-14.1%	10.9%	13.6%	-43.8%[12.7 µM]	nt	-6.8%
Cc1ccc(N2C(=O)c3[nH]nc(-c4ccc(Cl)cc4)c3C2c2ccc(F)cc2)cc1 (stereo not given)	-31.0%	nt	21.3%	-1.3%[59 µM]	nt	nt
COc1ccc(Nc2oc(COc3ccc(C)cc3)nc2C#N)cc1	89.1µM*	-17.0%	-35.1%	?	-28.9%	?
COc1cc(/C=N/Nc2nc3ccccc3o2)cc(OC)c1O	?	?	24.6%	39.8µM*	nt	-25.2%
COc1ccc(C(=O)N(Cc2ccco2)Cc2cccs2)c(O)c1	-32.0%	?	27.3%	?	nt	-11.0%
COC(=O)c1sccc1NC(=O)CN1CCN(c2ccc(F)cc2)CC1	?	-12.2%	-13.6%	44.7µM*	-1.2%	?
COc1ccc(-n2c(CC3C(=O)N(C)c4ccc(C)cc43)nc3ccccc3c2=O)cc1 (stereo not given)	-28.9%	nt	39.3%	-0.3%[59 µM]	nt	-30.1%
Cc1ccc(-c2c(C)c(-c3ccc(F)cc3)nc(N)c2C#N)o1	5.9%	17.8µM*	39.7%	12.6µM*	7.0%	19.6%
Cn1c(SCC(=O)N2CCOCC2)nnc1-c1ccncc1	0.7%	14.1%	7.4%	-11.8%[59 µM]	nt	6.9%
COc1ccc(C(=O)OCc2cc(=O)n3nc(-c4cccs4)sc3n2)cc1	-28.3%	nt	19.3%	14.3%[59 µM]	nt	-23.5%
COCCCNc1nc2c(S(=O)(=O)c3ccc(C)c(C)c3)nnn2c2ccc(Cl)cc12	2.9%	nt	45.6%	6.5%[59 µM]	nt	-0.9%

Compound activity (PubChem)
